Experimental findings from PubChem BioAssay (NCI) are described below.

About 83,000 compounds went through this panel and 20% of them were active in at least one assay; those are over-represented in the sample as a whole.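 Negative percent growth values reflect cell death: -40 means 40% of the cells present at the start died, and -100 means all died.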 Active and inactive are the calls of the source.

The test system of this test is KM12 colon. Nature of the test: NCI-60 one-dose screen, 48 h (100 = growth as untreated, 0 = no growth, -100 = all killed). The settings on record: 10 µM. As to the method: Growth inhibition of the KM12 human tumor cell line is measured as a screen for anti-cancer activity. Cells are grown in 96 well plates and exposed to the test compound for 48 hours. Compounds are tested at a single concentration, which is 10^-5 M for most compounds. The reported endpoint is percent growth (GI% or GIPRCNT), where numbers from 0 - 100% represent growth inhibition, and numbers from -100% - 0 represent cell death. For example, a value of 40 represents 60% growth inhibition. A value of 0 means no net growth occurred over the course of the experiment. A value of -40 indicates 40% of cells at the beginning of the experiment died by the end of the experiment. A value of -100 means all cells are dead at the end of the experiment.
NCI-60 Human Tumor Cell Lines Screen was performed using the standard one-dose NCI protocol, which is described in more detail at https://dtp.cancer.gov/discovery_development/nci-60/default.htm.
Compounds with GIPRCNT values below 10 were considered active. Activity score was based on GIPRCNT using the following formula: […]
Score is 0 for GIPRCNT values of 100 or above, 50 for GIPRCNT values of 0, and 100 for GIPRCNT values of -100.
Turning to `COc1ccc(C(=O)c2ccccc2CN2C(=O)c3ccccc3C2=O)cc1`, the growth was 107% (inactive). The value for `COc1cc2c(cc1NC(=O)C(Cl)Cl)-c1ccc(NC(=O)C(Cl)Cl)cc1C2` was -65.5% (active). In the case of `c1ccc(CSc2ncccc2-c2nnc(SCCN3CCOCC3)o2)cc1` it was 107% (inactive); in that of `CC(=O)C1N=NCC1c1ccccc1` (stereo not given), 102% (inactive). With `COc1ccc(-c2n[nH]nc2-c2cc(OC)c3c(c2OC)OCO3)cc1`, the growth is 31.9% (inactive). On to `c1ccc(CCCCc2ccc3ccccc3n2)cc1`, for which the growth was 106% (inactive).

As to `COCCn1cc(-c2nc(-c3cccnc3)cs2)c2cc(F)ccc21`, the growth is 69.4% (inactive). Take `COc1ccc(Cl)cc1Nc1nc(C(F)(F)F)ccc1C(=O)N/N=C/c1cc(OC)c(OC)c(OC)c1`: the growth was 30.6% (inactive).

With `COc1cc2nc(SCC(=O)Nc3cc(OC)c(OC)c(OC)c3)n(Cc3ccccc3)c(=O)c2cc1OC`, the growth was 77.8% (inactive).

With `IC(I)I`, the growth is 104% (inactive). With `COc1cc(C2CC(c3ccc4c(c3)OCO4)=NN2c2ccccc2)cc(OC)c1OC` (stereo not given), the growth was 60.9% (inactive). On to `N#Cc1cnn(C(=O)c2nn(-c3ccc(Cl)cc3)cc2O)c1N`, for which the growth is 19.1% (inactive). In the case of `CCCN(CCC)C(=O)[C@H](CC)[C@@H]1CC[C@@H](C)[C@@H]([C@H](C)[C@@H](O)[C@@H](C)C(=O)[C@H](CC)C2O[C@]3(C=C[C@@H](O)[C@]4(CC[C@@](C)([C@H]5CC[C@](O)(CC)[C@H](C)O5)O4)O3)[C@H](C)C[C@@H]2C)O1` (stereo not given in full) it was 19.9% (inactive); in that of `O=C(O)c1cc([N+](=O)[O-])ccc1Oc1ccccc1`, 98.2% (inactive); in that of `CCC(=O)OC1CCC2C3CCC(=O)OC3C(C)(CCC(=O)O)CC12C` (stereo not given), 25.7% (inactive). With `C/C=C/CSC(C)(C)C(=O)NC`, the growth was 102% (inactive). The value for `Nc1ccn(Cc2nnc(CCC(=O)c3nc4ccccc4[nH]3)o2)c(=O)n1` was 84.4% (inactive); that for `CC(C)(C)c1ccc(S(=O)(=O)Oc2ccc(NC(=O)C3CCCCC3)cc2)cc1` was 31.7% (inactive). As for `N#Cc1c(-c2ccc(Cl)cc2)n(O)c2ccccc12`, the growth was 15.9% (inactive). The value for `Cc1ccc(C(=O)C2C(=O)C3CCC2C3)cc1` (stereo not given) was 107% (inactive). The value for `CC[C@@H](C(=O)[C@@H](C)[C@@H](O)[C@H](C)[C@@H]1O[C@@H]([C@@H](CC)C(=O)O)CC[C@@H]1C)C1O[C@]2(C=CC(=O)[C@]3(CC[C@@](C)([C@H]4CC[C@](O)(CC)[C@H](C)O4)O3)O2)[C@H](C)C[C@@H]1C` (stereo not given in full) was 36% (inactive).

Regarding `O=C(c1ccccc1)N(C(=O)c1ccccc1)N1CCCC1`, the growth is 107% (inactive). In the case of `O=C(CCCSc1nc(-c2ccc(Cl)cc2)cc(-c2ccc(Cl)cc2)n1)NO` it was 26.3% (inactive); in that of `CCn1c(SCc2ccc(C)cc2)nnc1-c1nn(-c2ccc(Cl)cc2Cl)c(-c2ccc(Cl)cc2)c1C`, 15.8% (inactive); in that of `CCOC(=O)C1=CSC2=NC3=C(CCC/C3=C\c3cc(OC)c(OC)c(OC)c3)C(c3cc(OC)c(OC)c(OC)c3)N12` (stereo not given), -21.8% (active). The value for `COc1ccc(-c2nc(-c3nc4ccc(C)cc4[nH]3)cc3c2[nH]c2ccccc23)cc1` was 21% (inactive). Regarding `CC[C@@H](C(=O)[C@H](C)[C@H](O)[C@@H](C)[C@H]1O[C@H]([C@@H](CC)C(=O)N(CC)CC)CC[C@H]1C)C1O[C@]2(C=C[C@@H](O)[C@]3(CC[C@@](C)([C@H]4CC[C@](O)(CC)[C@H](C)O4)O3)O2)[C@H](C)C[C@@H]1C` (stereo not given in full), the growth is 29.6% (inactive). The value for `O=[N+]([O-])c1ccc2ncccc2c1Cl` was -7.28% (active); that for `O=C(Nc1cc(Cl)cc2c1-c1ccc(Cl)cc1C2O)C(Cl)Cl` (stereo not given) was 76.4% (inactive); that for `O=c1oc2c(cc1-c1ccc(F)cc1)C(O)Oc1ccccc1-2` (stereo not given) was 45.3% (inactive). Take `CN1CCc2c(sc3nc4n(-c5ccc(Cl)cc5)c(=O)[nH]n4c(=O)c23)C1`: the growth is 100% (inactive). The value for `CC(C)CCN(CCC(C)C)CC(=O)Nc1ccc(S(=O)(=O)c2ccc(NC(=O)CN(CCC(C)C)CCC(C)C)cc2)cc1` was 54.5% (inactive); that for `CN(C)c1nc(N)c2nccnc2n1` was 101% (inactive); that for `CCOC(=O)c1sc2ncnc(Nc3ccc(NC(=O)Nc4ccc(Cl)cc4)cc3)c2c1C` was 55.3% (inactive).

As for `S=C(SSC(=S)N(c1ccccc1)c1ccccc1)N(c1ccccc1)c1ccccc1`, the growth was 98.1% (inactive). As to `O=C(CCCCNC(=O)c1nc(-c2ccccc2)n(-c2ccccc2)n1)NO`, the growth is 92.9% (inactive). In the case of `Cc1nc2n(c(=O)c1CCN1CCC(c3noc4cc(F)ccc34)CC1)CCC[C@@H]2O` it was 99.9% (inactive); in that of `CC(C)C1=C(O)C2=C(C(=O)C1=O)[C@@]1(C)CCCC(C)(C)[C@@H]1CC2`, 52% (inactive). As for `CC1=NN(C(=O)c2nn(-c3ccc(Cl)cc3)cc2O)C(=O)C1`, the growth is 49% (inactive).

For the compound `CCOC(=O)c1cc(C(=O)c2cc(OC)cc(OC)c2)n2ncc3ccccc3c12`, the growth is 25.9% (inactive).
